The entries come from a sample that favours hits as a whole.
14-3-3g Raf – 14-3-3 gamma protein interaction modulation | P61981 | FP, 14-3-3gamma / TMR-pS259-Raf peptide binding | inhibition, % at 40 µM | 0.19% of 160,000 active | AID 422; in the data active means inhibition above about 30%;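 further: 0% = protein plus tracer without compound and 100% = blank with tracer alone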
Target sequence (P61981 whole entry, looked up): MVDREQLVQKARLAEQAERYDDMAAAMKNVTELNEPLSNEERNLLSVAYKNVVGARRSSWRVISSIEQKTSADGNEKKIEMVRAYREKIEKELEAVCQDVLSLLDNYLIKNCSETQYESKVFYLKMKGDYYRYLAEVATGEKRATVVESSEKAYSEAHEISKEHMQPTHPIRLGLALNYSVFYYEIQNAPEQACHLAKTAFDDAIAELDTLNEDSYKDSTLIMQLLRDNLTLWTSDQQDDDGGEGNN
The depositor's hits bear a star; + = active, no number; ! = not active in a repeat.

SMILES	14-3-3g Raf
C/C(O)=c1/c(=O)nc2cccc3c2=c1c1ccccc1c3=O	35*
Clc1ccc(-c2ncnn2-c2ccc(Br)nc2)cc1	3
Fc1ccccc1C1C=C(c2cccs2)Nc2nnnn21 (configuration not stated)	-8
CCOC(=O)c1cnc2c(C#N)cnn2c1C	141*
Cc1oc(NC(=O)C(F)(F)F)c(C#N)c1C	33*
Cc1nc(=S)c2sc3nc4c(cc3c2[nH]1)COC(C)(C)C4	-9
C=CCN=c1cc(-c2ccccc2)oc2ccc(C)cc12	-12
CSc1nnc2c(n1)OC(c1ccc(Br)s1)Nc1ccccc1-2 (configuration not stated)	-18
CCOC(=O)CNC(=O)c1sc2ncnc(N(CC)CC)c2c1C	-18
CSc1nnc2c(n1)OC(c1ccc(OCc3ccccc3)cc1)Nc1ccccc1-2 (configuration not stated)	33*
O=C(NCCN1CCOCC1)c1cccn2c(=O)c3cc4ccccc4cc3nc12	-10
COc1ccc(S(=O)(=O)NCCC(=O)NCc2cccs2)cc1	-5
CCN(CC)Cc1cc(Cl)c2cccnc2c1O	-6
CSc1nnc2c(n1)OC(C1CC=C(C)CC1C)Nc1ccccc1-2 (configuration not stated)	83*
N#Cc1c(N=Cc2ccc([N+](=O)[O-])cc2)sc2c1CCC2	135*
CCOC(=O)C1=C(C)N=C2SCCC(=O)N2C1c1ccc(OC(C)=O)c(OCC)c1 (configuration not stated)	4
Cc1ccc(-c2c(C(=O)Nc3ccc(N(C)C)cc3)oc(=O)c3ccccc23)cc1	39*
O=c1[nH]c2c(s1)C1c3c(ccc4ccccc34)OCC1CS2 (configuration not stated)	3
CSc1nnc2c(n1)OC(c1ccccc1F)Nc1ccc(Br)cc1-2 (configuration not stated)	-117
CCOc1c(Br)cc(C2Nc3ccccc3NC3=C2C(=O)CC(c2cccs2)C3)cc1OC (configuration not stated)	-1
Cc1cccc(C(=O)Nc2c3c(nn2-c2ccc(Cl)cc2)CSC3)c1	-3
Cc1c(Cl)cccc1NC(=O)c1ccccc1Br	1
CCOC(=O)c1cnc2c(ccc3ccccc32)c1Nc1cccc(C(C)=O)c1	1
COc1cc(C)c(C)cc1S(=O)(=O)N1CCCCC1c1cccnc1 (configuration not stated)	31*
Cc1ccc2cc3cc(C(=O)N4CCC(C)CC4)oc3nc2c1	-6
SMILES	14-3-3g Raf
CCOc1ccc(NS(=O)(=O)c2cc(C(=O)O)ccc2F)cc1	-1
O=C(c1ccco1)N1CCN(S(=O)(=O)c2cccnc2)CC1	-6
Nc1cc2c3c(cccc3n1)C(=O)c1ccccc1-2	73*
CC(=O)N(C)c1ccc(N2CCOCC2)c2c1C(=O)c1ccccc1C2=O	-15
Cc1ccc2cc3cc(C(=O)N4CCN(c5ccc(F)cc5)CC4)oc3nc2c1	67*
O=[N+]([O-])c1cc(Cc2ccccc2Cl)cc(C=Nc2ccc(N3CCOCC3)cc2)c1O	-81
COc1cc(OC)cc(-n2c(=O)c3sccc3n(Cc3cc(=O)n4ccccc4n3)c2=O)c1	-8
CNC(=O)c1ccc(CNS(=O)(=O)c2ccc(C)cc2)cc1	3
CCOc1ccc(C2C(C(C)=O)C(=O)CC(C)(O)C2C(C)=O)cc1 (configuration not stated)	-11
Cc1ccc(Nc2nc(N)nc(CC(=O)CSc3ccc(Cl)cc3)n2)cc1C	-4
O=C(NCc1cccnc1)c1cc2nc(-c3cccs3)cc(C(F)(F)Cl)n2n1	39*
CC1(C)C(N(O)C(=O)Nc2ccccc2)N(c2cccc(Cl)c2)C(=O)N1O (configuration not stated)	-6
CCCCOc1ccc(-c2nnc(C3CCCCC3)o2)cc1	14
CCOC(=O)Cn1cc(C(=O)C2CC2)c2ccccc21	-7
O=C(O)c1ccc2c(c1NCCO)C(=O)c1ccccc1C2=O	31*
CCc1ccc(NS(=O)(=O)c2ccc3[nH]cc(C(=O)NCc4ccccc4)c(=O)c3c2)cc1	-15
CCN1CCN(C(=O)C2CCC(=O)N2C(C)C)CC1 (configuration not stated)	-1
Cc1c(Cl)c(C)c([N+](=O)[O-])c(O)c1C=Nc1ccc(Br)cc1	-2
COc1ccc2c3c(c(=O)oc2c1)CCC3	3
O=C1CC(c2cccc3ccccc23)Sc2nc(-c3ccccc3)nn21 (configuration not stated)	-11
Cc1onc(-c2ccccc2Cl)c1-c1nc(-c2ccccc2Cl)no1	-3
Cc1cc2c(cc1C)N(C(=O)CSc1nc3ccccc3[nH]1)C(C)(C)CC2C (configuration not stated)	5
O=C(CCNC(=O)c1ccc(Br)o1)NCc1ccccn1	+!
Cc1ccc2nc3c(cc(C(=O)NCCc4ccccc4)c(=N)n3C3CCCC3)c(=O)n2c1	-9
CC(C)(C)C(=O)Nc1c[nH]c(=O)[nH]c1=O	-6
SMILES	14-3-3g Raf
CSc1nnc2c(n1)OC(c1ccc(OCC(=O)O)cc1)Nc1ccccc1-2 (configuration not stated)	-3
CC(C)c1ccc(N(C)C(=O)CCn2c(=S)oc3ccccc32)cc1	-3
CCc1ccc(C2Nc3ccc(Br)cc3-c3nnc(SC)nc3O2)cc1 (configuration not stated)	0
CCOc1ccc(C=Nc2cc([N+](=O)[O-])ccc2C)c(O)c1	+
CCCCSc1nnc2c(n1)OC(c1cc(OC)c(OC)c(OC)c1)Nc1ccccc1-2 (configuration not stated)	42*
Cn1c(CNc2ccc(Cl)cc2)nc2ccccc21	-9
C=CCNc1nc(C=Cc2ccc([N+](=O)[O-])cc2)c2cc(C)c(C)cc2n1	-200
O=C(Nc1cccc(NC(=O)c2ccccc2I)c1)c1ccccc1Cl	-2
O=c1c(-c2ccc3c(c2)OCCO3)coc2c(CN3CCOCC3)c(O)ccc12	-12
CN1c2c(ccc3ccccc23)C(C)(C)C12C=Cc1cc([N+](=O)[O-])ccc1O2 (configuration not stated)	-365
O=C(NCCN1CCOCC1)c1cc2cc([N+](=O)[O-])ccc2oc1=O	-8
CCOc1ccccc1NC(=O)c1[nH]c(C)c(C(C)=O)c1C	2
Cc1ccc(C(=O)NCC(C)(C)O)cc1	67*
CCN(C(=O)CN1C(=S)NC(C)(C)CC1C)c1ccc(C)c(C)c1 (configuration not stated)	-5
Cc1ccc2nc(C)cc(OCC(=O)O)c2c1	-6
CCCSc1nnc2c(n1)OC(c1ccncc1)Nc1ccccc1-2 (configuration not stated)	-9
COc1cc2nc(SCC(=O)Nc3cccc(C)c3)n3nc(C)nc3c2cc1OC	-11
Cc1ccc(S(=O)(=O)c2nc(-c3ccc(Cl)cc3)oc2N2CCCCC2)cc1	-3
Cc1cccc(CCN=c2c([N+](=O)[O-])nn(-c3ccccc3)n2O)c1	-7
CC1CCCC(C)N1C(=O)c1ccc2c(c1NCCO)C(=O)c1ccccc1C2=O (configuration not stated)	-268
Nc1nonc1-c1nc2ccccc2n1Cc1cccc(C(F)(F)F)c1	-41

Bioassay records as filed in PubChem BioAssay.
